Among the data in PubChem BioAssay (EPA / NIEHS) are outcome and AC50 values, retold here.

Common to all, as to conditions: mRNA level, 48 h; actives raise or lower the signal
Read-out in one test: CYP2C9 (gene 1559)
The test is described as follows: LTEA_HepaRG_CYP2C9: Life Technologies and Expression Analysis (LTEA) Assay for CYP2C9 using HepaRG (AID 2283484). The essentials: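 Eight-point concentration-response (highest 100 uM, half-log dilutions) in HepaRG cells for 48 h; CYP2C9 expression by qRT-PCR normalized to ACTB, GAPDH, POLR2A. Bidirectional fit, DMSO baseline.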

Read-out in the next test: CYP2E1 (gene 1571)
Kind of test: LTEA_HepaRG_CYP2E1: Life Technologies and Expression Analysis (LTEA) Assay for CYP2E1 using HepaRG (AID 2283485). The essentials: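 Assay uses 48 h exposure of HepaRG hepatic cells, eight concentrations to 100 uM. Expression of CYP2E1 is quantified by TaqMan qRT-PCR with ACTB, GAPDH and POLR2A normalization; curves fitted in both directions relative to vehicle.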

Read-out in a further test: CYP4A11 (gene 1579)
Kind of test: LTEA_HepaRG_CYP4A11: Life Technologies and Expression Analysis (LTEA) Assay for CYP4A11 using HepaRG (AID 2283486). Put shortly: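 CYP4A11 transcript levels were quantified by TaqMan qRT-PCR after HepaRG human liver cells were treated for 48 hours with test chemicals (top 100 uM, half-log dilutions, 0.5% DMSO). Gain or loss of signal was fitted relative to DMSO.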

Read-out in test [1]: Cytochrome P450 3A4 (Homo sapiens) (UniProt P08684)
Kind of test: LTEA_HepaRG_CYP3A4: Life Technologies and Expression Analysis (LTEA) Assay for CYP3A4 using HepaRG (AID 2283487). The essentials: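 CYP3A4 transcript measured by TaqMan qRT-PCR and normalized to three housekeeping genes after 48 h chemical exposure of human HepaRG cells. Top concentration 100 uM, half-log steps, 0.5% DMSO vehicle; gain or loss fitted against DMSO baseline.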

Read-out in test [2]: DNA damage-inducible transcript 3 (DDIT3), DDIT3 (gene 1649)
The test is described as follows: LTEA_HepaRG_DDIT3: Life Technologies and Expression Analysis (LTEA) Assay for DNA damage-inducible transcript 3 (DDIT3) using HepaRG (AID 2283488). Put shortly:
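Eight-point concentration-response (100 uM highest, half-log dilutions) in HepaRG, 48 h, duplicate wells. Endpoint: qRT-PCR mRNA, normalized (ACTB, GAPDH, POLR2A), bidirectional fitting with DMSO as baseline.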

Read-out in test [3]: Pro-epidermal growth factor (Homo sapiens) (UniProt P01133)
Kind of test: LTEA_HepaRG_EGF: Life Technologies and Expression Analysis (LTEA) Assay for Epidermal growth factor (EGF) using HepaRG (AID 2283489). The essentials: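 qRT-PCR readout of EGF transcript after 48 h chemical exposure of HepaRG cells; eight concentrations from 100 uM down in half-log steps, duplicate wells, 0.5% DMSO vehicle. Bidirectional curve fitting against DMSO baseline.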

Read-out in test [4]: Early growth response protein 1 (EGR1) transcription factor, EGR1 (gene 1958)
The test is described as follows: LTEA_HepaRG_EGR1: Life Technologies and Expression Analysis (LTEA) Assay for Early growth response protein 1 (EGR1) transcription factor using HepaRG (AID 2283490). Put shortly:
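EGR1 expression change in human HepaRG after 48 h chemical exposure, assessed by housekeeping-normalized qRT-PCR; concentration-response up to 100 uM, fitted in both directions against DMSO controls.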

Read-out in test [5]: Ezrin (EZR), EZR (gene 7430)
The test is described as follows: LTEA_HepaRG_EZR: Life Technologies and Expression Analysis (LTEA) Assay for Ezrin (EZR) using HepaRG (AID 2283491). Put shortly:
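HepaRG, 48 h chemical exposure, 8-pt half-log series from 100 uM, 0.5% DMSO vehicle, duplicates. Read-out: EZR mRNA by TaqMan qRT-PCR (Fluidigm array), housekeeping-normalized; bidirectional curve fit vs DMSO baseline.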

Read-out in test [6]: Cytochrome P450 3A7 (Homo sapiens) (UniProt P24462)
Kind of test: LTEA_HepaRG_CYP3A7: Life Technologies and Expression Analysis (LTEA) Assay for CYP3A7 using HepaRG (AID 2283492). The essentials:
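CYP3A7 transcript levels were read by TaqMan qRT-PCR on Fluidigm arrays after 48 h chemical exposure of human HepaRG cells, with housekeeping-gene normalisation. Eight half-log concentrations up to 100 uM in 0.5% DMSO were tested in duplicate.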

Read-out in a further test: CYP3A5 (gene 1577)
Kind of test: LTEA_HepaRG_CYP3A5: Life Technologies and Expression Analysis (LTEA) Assay for CYP3A5 using HepaRG (AID 2283493). Put shortly:
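Readout was CYP3A5 mRNA by qRT-PCR. HepaRG cultures were exposed for 48 h in serum-free induction medium to chemicals at up to 100 uM, and responses were fitted in both directions relative to DMSO vehicle.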

Read-out in test [7]: Fatty Acid-Binding Protein 1 (FABP1), FABP1 (gene 2168)
Kind of test: LTEA_HepaRG_FABP1: Life Technologies and Expression Analysis (LTEA) Assay for Fatty Acid-Binding Protein 1 (FABP1) using HepaRG (AID 2283494). Put shortly:
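Values reflect bidirectional concentration-response fitting of FABP1 mRNA change against 0.5% DMSO controls. Human HepaRG cultures received eight half-log doses (top 100 uM) for 48 h; expression quantified by TaqMan qRT-PCR with housekeeping-gene normalization.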

Read-out in test [8]: Cytochrome P450 4A22 (Homo sapiens) (UniProt Q5TCH4)
The test is described as follows: LTEA_HepaRG_CYP4A22: Life Technologies and Expression Analysis (LTEA) Assay for Cytochrome P450 4A22 (CYP4A22) using HepaRG (AID 2283495). The essentials:
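HepaRG, 48 h post-plating -> serum-free induction medium; dosed 48 h, duplicate, 8 conc. (100 uM top, half-log), 0.5% DMSO. Readout: CYP4A22 mRNA by qRT-PCR, ACTB/GAPDH/POLR2A normalization; gain/loss fit relative to DMSO.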

Read-out in test [9]: Cytochrome P450 7A1 (Homo sapiens) (UniProt P22680)
Kind of test: LTEA_HepaRG_CYP7A1: Life Technologies and Expression Analysis (LTEA) Assay for Cytochrome P450 7A1 (CYP7A1) using HepaRG (AID 2283496). Put shortly:
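Using 0.5% DMSO as vehicle and baseline, chemicals were tested in duplicate over an 8-point range from 100 uM on HepaRG cells for 48 h; qRT-PCR signals were normalised to ACTB, GAPDH and POLR2A.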

Read-out in test [10]: Glutathione S-Transferase (GSTA2), GSTA2 (gene 2939)
Kind of test: LTEA_HepaRG_GSTA2: Life Technologies and Expression Analysis (LTEA) Assay for Glutathione S-Transferase (GSTA2) using HepaRG (AID 2283497). The essentials: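 Oxidative-stress marker GSTA2 is quantified by TaqMan qRT-PCR in HepaRG cultures treated 48 h across an eight-point range to 100 uM. Expression is normalized to endogenous controls and compared with 0.5% DMSO vehicle.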

Read-out in test [11]: Glutamate-cysteine ligase catalytic (GCLC), GCLC (gene 2729)
The test is described as follows: LTEA_HepaRG_GCLC: Life Technologies and Expression Analysis (LTEA) Assay for Glutamate-cysteine ligase catalytic (GCLC) using HepaRG (AID 2283498). Put shortly: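 Oxidative-stress marker GCLC is measured as mRNA change in human HepaRG liver cells after 48 h chemical treatment in 0.5% DMSO, eight concentrations from 100 uM. Activity is fitted bidirectionally against vehicle.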

Read-out in test [12]: growth arrest and DNA damage 45 (GADD45G), GADD45G (gene 10912)
Kind of test: LTEA_HepaRG_GADD45G: Life Technologies and Expression Analysis (LTEA) Assay for growth arrest and DNA damage 45 (GADD45G) using HepaRG (AID 2283499). Put shortly: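 HepaRG, 48 h exposure, top 100 uM, half-log 8-point series, 0.5% DMSO vehicle, duplicates. Readout: GADD45G transcript by qRT-PCR (Fluidigm array), housekeeping-normalised (ACTB/GAPDH/POLR2A). Bidirectional curve fit vs DMSO baseline.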

Read-out in test [13]: Glutamate-cysteine ligase regulatory (GCLM), GCLM (gene 2730)
Kind of test: LTEA_HepaRG_GCLM: Life Technologies and Expression Analysis (LTEA) Assay for Glutamate-cysteine ligase regulatory (GCLM) using HepaRG (AID 2283500). Put shortly: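 In this multiplexed HepaRG gene-expression assay, GCLM mRNA change after 48 h treatment (8 concentrations, max 100 uM) was scored against DMSO by bidirectional curve fitting.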

Read-out in test [14]: Heat shock 70 kDa protein 1 (HSPA1A), gene 3303
The test is described as follows: LTEA_HepaRG_HSPA1A: Life Technologies and Expression Analysis (LTEA) Assay for Heat shock 70 kDa protein 1 (HSPA1A) using HepaRG (AID 2283502). Put shortly:
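An oxidative-stress marker readout: HepaRG cells treated 48 h in duplicate with an eight-point series (highest 100 uM) had HSPA1A mRNA quantified by TaqMan qRT-PCR. Activity was fitted in both directions using 0.5% DMSO as baseline.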

Read-out in test [15]: Hypoxia-inducible factor 1-alpha (Homo sapiens) (UniProt Q16665)
Kind of test: LTEA_HepaRG_HIF1A: Life Technologies and Expression Analysis (LTEA) Assay for Hypoxia-inducible factor 1 (HIF1A) Trancription factor using HepaRG (AID 2283503).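 Also: HIF1A transcript by TaqMan qRT-PCR normalized to ACTB GAPDH and POLR2A.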 Put shortly:
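Gain- or loss-of-signal HIF1A mRNA changes are fitted against a DMSO baseline. HepaRG cultures receive eight concentrations, highest 100 uM, for 48 h in serum-free induction medium with 0.5% DMSO.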

Read-out in test [16]: Glutathione S-transferase M3 (GSTM3), GSTM3 (gene 2947)
The test is described as follows: LTEA_HepaRG_GSTM3: Life Technologies and Expression Analysis (LTEA) Assay for Glutathione S-transferase M3 (GSTM3) using HepaRG (AID 2283501). The essentials:
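qRT-PCR read-out of GSTM3 transcript, normalized to three housekeeping genes, from human HepaRG cells after 48 h chemical exposure. Eight-point half-log series, top 100 uM, 0.5% DMSO vehicle; gain or loss fitted relative to DMSO baseline.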

SMILES strings stand for the structures. The source made the active and inactive calls. The calls were made as follows: active = hit-call score of the fitted dose curve at least 0.9, where 1 is the maximum; inactive = score below 0.9.

Chain of Cytochrome P450 3A4 (Homo sapiens) (P08684 whole entry, looked up): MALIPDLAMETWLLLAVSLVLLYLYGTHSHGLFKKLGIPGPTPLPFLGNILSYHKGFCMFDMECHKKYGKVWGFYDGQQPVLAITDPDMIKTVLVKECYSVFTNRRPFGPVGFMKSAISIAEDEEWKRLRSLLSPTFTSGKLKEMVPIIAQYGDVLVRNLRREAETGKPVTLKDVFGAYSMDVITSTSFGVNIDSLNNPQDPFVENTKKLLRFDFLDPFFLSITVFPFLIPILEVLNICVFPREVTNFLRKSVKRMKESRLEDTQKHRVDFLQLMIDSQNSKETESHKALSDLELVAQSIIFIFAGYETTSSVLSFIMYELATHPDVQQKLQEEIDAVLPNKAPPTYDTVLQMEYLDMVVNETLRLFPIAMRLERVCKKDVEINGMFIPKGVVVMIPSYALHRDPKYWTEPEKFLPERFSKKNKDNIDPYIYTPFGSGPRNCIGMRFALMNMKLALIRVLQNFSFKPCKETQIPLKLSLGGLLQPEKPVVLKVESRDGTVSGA
Chain of Cytochrome P450 3A7 (Homo sapiens) (P24462 whole entry, looked up): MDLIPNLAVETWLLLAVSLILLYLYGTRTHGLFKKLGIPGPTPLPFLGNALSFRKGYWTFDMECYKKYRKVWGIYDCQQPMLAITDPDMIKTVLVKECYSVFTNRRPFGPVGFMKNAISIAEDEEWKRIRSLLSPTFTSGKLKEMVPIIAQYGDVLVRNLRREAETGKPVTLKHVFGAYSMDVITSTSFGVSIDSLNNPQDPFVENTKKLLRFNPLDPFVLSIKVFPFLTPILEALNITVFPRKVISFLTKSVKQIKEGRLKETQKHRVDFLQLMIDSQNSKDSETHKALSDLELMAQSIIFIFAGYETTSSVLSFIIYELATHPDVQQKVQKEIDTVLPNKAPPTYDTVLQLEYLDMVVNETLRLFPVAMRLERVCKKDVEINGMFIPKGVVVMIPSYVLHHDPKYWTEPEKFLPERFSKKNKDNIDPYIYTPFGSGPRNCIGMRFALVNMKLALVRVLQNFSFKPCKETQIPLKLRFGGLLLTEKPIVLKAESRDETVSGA
Chain of Hypoxia-inducible factor 1-alpha (Homo sapiens) (Q16665 whole entry, looked up): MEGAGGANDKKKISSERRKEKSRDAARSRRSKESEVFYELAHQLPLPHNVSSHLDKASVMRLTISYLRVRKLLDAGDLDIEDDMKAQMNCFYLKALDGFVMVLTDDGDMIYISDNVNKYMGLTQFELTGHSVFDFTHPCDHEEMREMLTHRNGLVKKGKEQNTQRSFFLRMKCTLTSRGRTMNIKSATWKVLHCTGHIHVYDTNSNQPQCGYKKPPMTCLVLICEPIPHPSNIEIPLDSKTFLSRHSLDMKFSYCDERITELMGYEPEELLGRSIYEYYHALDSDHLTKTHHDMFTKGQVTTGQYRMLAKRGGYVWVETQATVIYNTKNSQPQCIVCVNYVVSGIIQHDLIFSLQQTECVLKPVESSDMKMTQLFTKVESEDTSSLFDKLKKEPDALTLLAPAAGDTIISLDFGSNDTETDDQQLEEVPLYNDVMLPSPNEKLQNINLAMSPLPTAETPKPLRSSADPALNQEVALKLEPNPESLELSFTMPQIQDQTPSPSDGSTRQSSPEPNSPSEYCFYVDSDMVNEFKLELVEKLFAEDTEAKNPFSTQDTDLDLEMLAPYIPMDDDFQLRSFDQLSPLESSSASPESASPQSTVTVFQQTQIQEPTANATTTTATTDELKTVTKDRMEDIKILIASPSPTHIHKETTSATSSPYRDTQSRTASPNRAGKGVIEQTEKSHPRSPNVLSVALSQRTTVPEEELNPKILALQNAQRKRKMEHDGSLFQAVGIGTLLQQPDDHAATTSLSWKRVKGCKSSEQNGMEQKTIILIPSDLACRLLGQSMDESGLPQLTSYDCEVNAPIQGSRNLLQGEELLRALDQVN

As a reminder, the AC50 is the concentration giving half of the maximal activity seen. For the compound `O=C(Oc1ccc(Br)cc1)N1CCN2CCC1CC2`, the compound was classed as inactive (in the test with CYP2C9 (gene 1559); in [2]; in test [3]; in test [4]; in test [5]; in test [6]). Also, the result (with CYP3A5 (gene 1577); in test [9]; in test [10]; in test [11]; in test [12]; in test [13]) was inactive. The result in test [14] and in test [15] was inactive. The half-maximal activity concentration (AC50) with CYP2E1 (gene 1571) was 63.8 µM (active); with CYP4A11 (gene 1579), 34.9 µM (active); in [1], 33.3 µM (active); in [7], 31.6 µM (active); in [8], 40 µM (active).
With `CS(=O)(=O)NC(=O)c1cc(Oc2ccc(C(F)(F)F)cc2Cl)ccc1[N+](=O)[O-]`, the outcome (with CYP2C9 (gene 1559); in test [2]; in [3]; in [4]; in [5]; with CYP3A5 (gene 1577)) was inactive. The outcome in [7], in test [8], in test [9], in test [10], in [11] and in test [12] was inactive. The compound was classed as inactive in test [13], in [16] and in [14]. The AC50 was 9.92 µM (active) with CYP2E1 (gene 1571), 2.84 µM (active) with CYP4A11 (gene 1579), 1.23 µM (active) in test [1] and 4.43 µM (active) in test [6].
On to `Nc1ccc([N+](=O)[O-])cc1`, for which the outcome (in the test with CYP2C9 (gene 1559); with CYP2E1 (gene 1571); in the test with CYP4A11 (gene 1579); in test [1]; in test [2]; in test [3]) was inactive. Moreover, the compound was classed as inactive (in test [4]; in test [5]; in test [6]; with CYP3A5 (gene 1577); in test [7]; in [8]). Also, the result in test [9], in test [10], in test [11], in test [12], in test [13] and in [16] was inactive. Besides, the result in test [14] and in test [15] was inactive.
